In PubChem BioAssay AID1159580 (chemical genetic matrix, 2015):
The whole screen tested about 5,500 compounds, of which about 2,000 (36%) were called active. About 18% were inconclusive and are not listed. Rule as the data show it: active = normalized growth mostly below about 0.91 (no sharp cut-off); inconclusive = no clear call, values can overlap the other calls; inactive = mostly above about 0.92. This is one part of the list.

Assay: chemical genetic growth profiling, strain panel (AID 1159580);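 also: tested at 20 µM; growth read once vehicle control cultures reached saturation at 30 °C; 1 = growth at the plate median or of vehicle wells; lower values mean less growth of the strain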
Details: S. cerevisiae deletion strains, growth OD
[1] = locus YAR019C, strain CDC15, hits give low values
[2] = locus YBL105C, strain PKC1, hits give low values
[3] = locus YBR135W, strain CKS1, hits give low values
[4] = locus YBR136W, strain MEC1, hits give low values
[5] = locus YBR160W, strain CDC28, hits give low values
[6] = locus YDL017W, strain CDC7, hits give low values
[7] = locus YDL028C, strain MPS1, hits give low values
[8] = locus YDL101C, strain DUN1, hits give low values
[9] = locus YDL108W, strain KIN28, hits give low values
[10] = locus YDL132W, strain cdc53, hits give low values
[11] = locus YDL214C, strain PRR2, hits give low values
[12] = locus YDR052C, strain DBF4, hits give low values
[13] = locus YDR054C, strain cdc34, hits give low values
[14] = locus YDR226W, strain ADK1, hits give low values
[15] = locus YDR477W, strain SNF1, hits give low values
[16] = locus YER123W, strain YCK3, hits give low values
[17] = locus YER133W, strain GLC7, hits give low values
[18] = locus YFL009W, strain cdc4, hits give low values
[19] = locus YFL029C, strain CAK1, hits give low values
[20] = locus YFR003C, strain YPI1, hits give low values
[21] = locus YFR019W, strain FAB1, hits give low values
[22] = locus YFR028C, strain CDC14, hits give low values
[23] = locus YGR040W, strain KSS1, hits give low values
[24] = locus YGR052W, strain FMP48, hits give low values
[25] = locus YGR092W, strain DBF2, hits give low values
[26] = locus YHR030C, strain SLT2, hits give low values
[27] = locus YHR079C, strain IRE1, hits give low values
[28] = locus YHR082C, strain KSP1, hits give low values
[29] = locus YHR205W, strain SCH9, hits give low values
[30] = locus YIL147C, strain SLN1, hits give low values
[31] = locus YJL095W, strain BCK1, hits give low values
[32] = locus YJL128C, strain PBS2, hits give low values
[33] = locus YJL157C, strain FAR1, hits give low values
[34] = locus YJR016C, strain ILV3, hits give low values
[35] = locus YJR066W, strain TOR1 (second series), hits give low values
[36] = locus YJR066W, strain TOR1, hits give low values
[37] = locus YKL048C, strain ELM1, hits give low values
[38] = locus YKL067W, strain YNK1, hits give low values
[39] = locus YKL101W, strain HSL1, hits give low values
[40] = locus YKL193C, strain SDS22, hits give low values
[41] = locus YKL203C, strain TOR2, hits give low values
[42] = locus YLR113W, strain HOG1, hits give low values
[43] = locus YLR133W, strain CKI1, hits give low values
[44] = locus YLR403W, strain SFP1, hits give low values
[45] = locus YML070W, strain DAK1, hits give low values
[46] = locus YMR001C, strain CDC5, hits give low values
[47] = locus YMR205C, strain PFK2 (second series), hits give low values
[48] = locus YMR277W, strain FCP1, hits give low values
[49] = locus YNL006W, strain LST8, hits give low values
[50] = locus YNL020C, strain ARK1, hits give low values
[51] = locus YNL161W, strain CBK1, hits give low values
[52] = locus YNL183C, strain NPR1, hits give low values
[53] = locus YNL207W, strain RIO2, hits give low values
[54] = locus YNL222W, strain SSU72, hits give low values
[55] = locus YNL307C, strain MCK1 (second series), hits give low values
[56] = locus YOL078W, strain AVO1, hits give low values
[57] = locus YOL136C, strain PFK27, hits give low values
[58] = locus YOR061W, strain CKA2, hits give low values
[59] = locus YOR119C, strain RIO1, hits give low values
[60] = locus YOR231W, strain MKK1, hits give low values
[61] = locus YOR329C, strain SCD5, hits give low values
[62] = locus YPL031C, strain PHO85, hits give low values
[63] = locus YPL153C, strain RAD53, hits give low values
[64] = locus YPL204W, strain HRR25, hits give low values
[65] = locus YPL209C, strain IPL1, hits give low values
[66] = locus YPL256C, strain CLN2, hits give low values
[67] = locus YPR025C, strain CCL1, hits give low values
[68] = locus YPR106W, strain ISR1, hits give low values
[69] = locus YPR111W, strain DBF20, hits give low values
[70] = strain NNK1, hits give low values
[71] = strain TSCII, hits give low values

Measured: normalized growth

O=C(NC(=S)Nc1cccc(C(F)(F)F)c1)c1ccc2nonc2c1
inactive: [1] 0.956 | [2] 0.968 | [3] 0.93 | [4] 0.952 | [5] 0.96 | [6] 0.96 | [7] 0.952 | [8] 0.957 | [9] 0.957 | [10] 0.967 | [11] 0.973 | [12] 0.978 | [13] 0.94 | [14] 0.957 | [15] 0.896 | [16] 0.971 | [17] 0.95 | [18] 0.944 | [19] 0.961 | [20] 0.96 | [21] 1 | [22] 0.944 | [23] 0.907 | [24] 1.04 | [25] 0.989 | [27] 0.949 | [28] 0.912 | [29] 0.907 | [30] 0.952 | [31] 0.778 | [32] 0.978 | [33] 0.974 | [34] 0.93 | [35] 0.938 | [36] 0.838 | [37] 0.968 | [38] 0.979 | [39] 0.956 | [40] 0.953 | [41] 0.972 | [43] 0.966 | [44] 0.968 | [45] 0.953 | [46] 0.957 | [47] 0.959 | [48] 0.953 | [49] 0.961 | [50] 0.962 | [51] 0.954 | [52] 0.852 | [53] 0.962 | [54] 0.947 | [55] 0.974 | [56] 0.953 | [57] 0.991 | [58] 0.967 | [59] 1.02 | [60] 0.863 | [61] 0.969 | [62] 0.912 | [63] 0.905 | [64] 0.936 | [65] 0.945 | [67] 0.951 | [68] 0.973 | [69] 0.936 | [70] 0.954 | [71] 0.939
active: [26] 0.774 | [42] 0.713 | [66] 0.831

Fc1cccc(F)c1NC(=S)Nc1cc(C(F)(F)F)cc(C(F)(F)F)c1
inactive: [1] 0.979 | [2] 0.979 | [3] 0.981 | [4] 0.982 | [5] 0.982 | [6] 0.992 | [7] 0.975 | [8] 0.991 | [9] 0.984 | [10] 0.979 | [11] 0.907 | [12] 0.987 | [13] 0.978 | [14] 0.986 | [15] 0.948 | [16] 0.907 | [17] 0.933 | [18] 0.976 | [19] 0.976 | [20] 0.981 | [21] 0.98 | [22] 0.977 | [23] 0.954 | [24] 0.933 | [25] 0.967 | [26] 0.981 | [27] 0.85 | [28] 1.01 | [29] 0.87 | [30] 0.981 | [31] 0.862 | [32] 0.919 | [33] 0.923 | [34] 0.979 | [35] 0.931 | [36] 1.06 | [37] 0.934 | [38] 0.931 | [39] 0.91 | [40] 0.977 | [41] 1.02 | [43] 0.948 | [44] 0.974 | [45] 0.907 | [46] 0.981 | [47] 0.95 | [48] 0.975 | [49] 0.977 | [50] 0.932 | [51] 0.98 | [52] 0.98 | [53] 0.985 | [54] 0.979 | [55] 0.918 | [56] 0.977 | [57] 0.928 | [58] 0.953 | [59] 0.997 | [60] 0.91 | [61] 0.986 | [62] 0.942 | [63] 0.939 | [64] 0.936 | [65] 0.991 | [67] 0.982 | [68] 0.981 | [69] 0.972 | [70] 0.974 | [71] 0.98
active: [42] 0.742 | [66] 0.829
